Bioassay records deposited in PubChem BioAssay by National Center for Advancing Translational Sciences (NCATS).
A selection: hits, their analogues and other compounds. The true share with any hit is near 10%.
ELG1 repair inh = inhibitors of ELG1-dependent DNA repair in HEK293T cells; HEK293T ELG1-luciferase reporter, luminescence, 16 h; DNA damage induced by 5-fluorouridine; Potency, µM (doses to about 46.1 µM), without a hit: at the top dose activity change, negative = inhibition, most hits filed as inhibitors; 330,000 compounds, 2.3% hits; AID 504467; further: on the % scale 0 is the no-effect control and ±100 the full control effect; nearly all actives have a fitted effect of over 55% in size
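Cells (2,000 per well) received 5-fluorouridine plus test compound or DMSO and were incubated 16 hr at 37 °C, 5% CO2. Luciferase activity was read by luminescence 30 min after ONE-Glo addition; signal suppression marked inhibition of damage-induced ELG1 function.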
Gal4-VP16 FLuc = Gal4-VP16 reporter inhibition counter-screen; Drosophila S2 Gal4-VP16 UAS-luciferase, luminescence, 20 h; Potency, µM (top dose mostly 53.6 µM), for the others: at the highest dose activity, negative = inhibition, most hits filed as inhibitors; 310,000 compounds, 3.5% hits; AID 2546;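 further: Gal4-VP16 expression switched on by copper sulfate through the metallothionein promoter; on the % scale 0 is the no-effect control and ±100 the full control effect; nearly all actives have a fitted effect of over 50% in size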
MCF10A rerep = induces DNA re-replication in MCF 10a normal breast cells; MCF 10A DNA re-replication, Hoechst nuclear intensity, 48 h; Potency, µM (doses to about 46.1 µM), without a hit: top-dose activity, positive = re-replication, actives largely listed as activators; 350,000 compounds, 2.9% hits; AID 624296; further: % of control where 0% means no effect; nearly all actives have a fitted effect of over 50% in size
SW480 rereplic = inducers of DNA re-replication in SW480 colon cancer cells; SW480 DNA re-replication, Hoechst DNA content imaging, 48 h; Potency, µM (titrated, usually from 46.1 µM), inactives show at the top dose re-replication activation, actives largely listed as activators; 340,000 compounds, 1.8% hits; further: % of control where 0% means no effect; nearly all actives have a fitted effect of over 55% in size
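SW480 cells exposed to compounds for 48 hr at 37 C, 5% CO2, then Hoechst-stained 40 min. Nuclear DNA content imaged by fluorescence scanning (405 nm excitation, 500-530 nm emission); re-replication scored as increased high-intensity nuclei.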
RORgamma inh = inhibitors of mouse ROR gamma transcriptional activity | P51450 | Drosophila S2 Gal4-RORgamma UAS-luciferase reporter, 20 h | Potency, µM (highest dose often 53.6 µM), for inactives: at the highest dose activity change, negative = inhibition, usual class: inhibitors | 310,000 compounds, 5.4% hits | AID 2551; further: on the % scale 0 is the no-effect control and ±100 the full control effect; nearly all actives have a fitted effect of over 60% in size
Target sequence (P51450 whole entry, looked up, the tested form may be a part): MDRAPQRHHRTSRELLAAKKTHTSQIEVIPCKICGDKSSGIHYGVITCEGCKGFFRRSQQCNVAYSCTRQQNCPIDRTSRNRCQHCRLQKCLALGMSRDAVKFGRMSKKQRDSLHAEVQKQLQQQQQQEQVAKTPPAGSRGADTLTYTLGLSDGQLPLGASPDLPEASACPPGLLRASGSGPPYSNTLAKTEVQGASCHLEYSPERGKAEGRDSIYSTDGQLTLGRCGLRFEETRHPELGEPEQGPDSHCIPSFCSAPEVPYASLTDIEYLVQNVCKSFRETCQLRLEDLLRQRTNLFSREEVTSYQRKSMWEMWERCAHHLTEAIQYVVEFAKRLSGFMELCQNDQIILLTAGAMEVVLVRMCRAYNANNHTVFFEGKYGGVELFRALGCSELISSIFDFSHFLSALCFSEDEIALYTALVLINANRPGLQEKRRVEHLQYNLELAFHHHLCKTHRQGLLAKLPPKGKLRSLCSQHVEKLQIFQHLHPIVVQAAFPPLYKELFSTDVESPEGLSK
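Read-out: Photinus luciferase luminescence; inhibitors lower reporter signal. Insect Schneider cells with Gal4-ROR gamma fusion under metallothionein promoter, UAS reporter; 700 uM final copper sulfate induction, 20 hr, ambient temperature.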
* marks the source's active call; other numbers are inactive results; [ ] = another dose, or the depositor's remark. The call rests on the fitted dose curve; in most records, active means well fitted curve in the direction sought with a large enough effect; inconclusive means small, poorly fitted or top-dose-only effect, or another doubt; inactive means no such curve, though single readings can be large; an effect the other way counts as inactive or inconclusive. Potency means the concentration at half of the fitted maximal effect.

For CCOC(=O)CSC1=NC(=O)/C(=C/c2ccc(Br)cc2)S1 the results were ELG1 repair inh inconclusive, Gal4-VP16 FLuc -10%, MCF10A rerep inconclusive, SW480 rereplic 20% and RORgamma inh 5%.
`Cc1ccc2nc(-c3ccccc3)c(CN3CCN(c4ccccc4F)CC3)n2c1` gave ELG1 repair inh -16%, Gal4-VP16 FLuc inconclusive, MCF10A rerep inconclusive, SW480 rereplic 15% and RORgamma inh 8.9µM*.
Screening COc1ccc(-c2cc(C(=O)Nc3cc(C)on3)c3ccccc3n2)c(OC)c1 returned ELG1 repair inh 18µM*, Gal4-VP16 FLuc -5%, MCF10A rerep 8%, SW480 rereplic 3% and RORgamma inh -28%.
Screening N#Cc1c(-c2ccco2)cc(-c2ccccn2)nc1N returned ELG1 repair inh inconclusive, Gal4-VP16 FLuc 11µM*, MCF10A rerep inconclusive, SW480 rereplic 10% and RORgamma inh 10µM*.
`CC1CCCCN1S(=O)(=O)c1ccc(C(=O)Nc2nnc(C3CC3)o2)cc1` (stereo unspecified) gave ELG1 repair inh -12%, Gal4-VP16 FLuc 0.32µM*, MCF10A rerep 16%, SW480 rereplic inconclusive and RORgamma inh 0.13µM*.
`CCOc1ccccc1N(CC(=O)N1CCCCCC1)S(C)(=O)=O` gave ELG1 repair inh -3%, Gal4-VP16 FLuc -7%, MCF10A rerep 2%, SW480 rereplic -3% and RORgamma inh 9%.
Screening COc1ccccc1CN(Cc1nc2ccccc2c(=O)[nH]1)S(=O)(=O)c1ccc(C)cc1 returned ELG1 repair inh 23µM*, Gal4-VP16 FLuc 3%, MCF10A rerep -5%, SW480 rereplic 1% and RORgamma inh -6%.
Screening Cc1cc(=O)[nH]c2c1c(C)nn2C1CCCC1 returned ELG1 repair inh 22%, Gal4-VP16 FLuc 4%, MCF10A rerep 10%, SW480 rereplic -8% and RORgamma inh 7%.
O=C(N/N=C/c1ccc(F)cc1)c1cc(-c2ccco2)nc2ccccc12 was read as ELG1 repair inh 0%, Gal4-VP16 FLuc 0%, MCF10A rerep 13µM*, SW480 rereplic inconclusive and RORgamma inh 27%.
CCCCN(C(=O)c1cc2c(s1)CCC2)c1c(N)n(CCCC)c(=O)[nH]c1=O was read as ELG1 repair inh 19%, MCF10A rerep -18% and SW480 rereplic -38%.
Screening Cc1csc(Sc2ccc([N+](=O)[O-])cc2C(=O)OCC(=O)NC(=O)NC(C)(C)C)n1 returned ELG1 repair inh 0%, Gal4-VP16 FLuc -6%, MCF10A rerep 9%, SW480 rereplic -1% and RORgamma inh 5%.
COc1cccc(-c2sc3ccc(OC)cc3c2C#CC2(O)CCCCC2)c1 was read as ELG1 repair inh -20%, MCF10A rerep inconclusive and SW480 rereplic inconclusive.
Screening Cc1nnc(SCC(=O)c2cc(C)n(-c3c(C)n(C)n(-c4ccccc4)c3=O)c2C)s1 returned ELG1 repair inh -12%, Gal4-VP16 FLuc -12%, MCF10A rerep -9%, SW480 rereplic -1% and RORgamma inh -15%[10 µM].
Screening COc1cc(C(C)=NNC(=O)c2ccncc2)ccc1O returned MCF10A rerep 0% and SW480 rereplic -1%.
`CCOC(=O)c1c(C(C)(C)C)oc2ccc(O)cc12` gave ELG1 repair inh inconclusive, Gal4-VP16 FLuc 16µM*, MCF10A rerep -4%, SW480 rereplic -2% and RORgamma inh -33%.
Screening CCOc1cc(C(=O)NCCN2C(=O)S/C(=C\c3cccnc3)C2=O)cc(OCC)c1OCC returned ELG1 repair inh 18µM*, Gal4-VP16 FLuc 22%, MCF10A rerep -7%, SW480 rereplic 23% and RORgamma inh 18%.
Screening COc1cccc(/C=C/C(=O)c2ccc(C)c([N+](=O)[O-])c2)c1 returned ELG1 repair inh inconclusive, Gal4-VP16 FLuc -16%, MCF10A rerep 6.5µM*, SW480 rereplic inconclusive and RORgamma inh 51%.
For Cc1ccc(N(CC(=O)NC2CCCCC2)S(=O)(=O)c2cccs2)cc1 the results were ELG1 repair inh 11%, Gal4-VP16 FLuc -1%, MCF10A rerep -2%, SW480 rereplic -10% and RORgamma inh -29%.
For Cc1sc2ncnc(N3CCC(C(=O)NNC(=O)COc4ccccc4Cl)CC3)c2c1C the results were ELG1 repair inh inconclusive, MCF10A rerep 4.1µM* and SW480 rereplic 4%.
O=C(Nc1nc(-c2ccc(Cl)cc2)cs1)NC1CCCCC1 was read as ELG1 repair inh inconclusive, Gal4-VP16 FLuc inconclusive, MCF10A rerep inconclusive and RORgamma inh 45%.
`CCOC(=O)C(NC(C)=O)(NC(C)C)C(F)(F)F` (stereo unspecified) gave ELG1 repair inh -6%, Gal4-VP16 FLuc 0%, MCF10A rerep 0%, SW480 rereplic -6% and RORgamma inh -17%.
COc1ccccc1NC(=S)N1CCN(c2cccc(C)c2C)CC1 was read as ELG1 repair inh -17%, Gal4-VP16 FLuc 11µM*, MCF10A rerep 0%, SW480 rereplic -4% and RORgamma inh 11µM*.
`CCCC[C@@H]1C[C@H]1C(NC(=O)c1ccco1)c1ccc(Cl)cc1` (stereo partly specified) gave Gal4-VP16 FLuc 2% and RORgamma inh 38%.
`COC(=O)c1ccc(COc2ccccc2/C=C(\C#N)C(=O)Nc2c(C)cccc2C)cc1` gave ELG1 repair inh 26µM*, Gal4-VP16 FLuc inconclusive, MCF10A rerep 8.2µM*, SW480 rereplic 24% and RORgamma inh inconclusive.
Screening COc1cccc(-c2cc(=O)c3cc(NC(C)=O)ccc3[nH]2)c1 returned ELG1 repair inh inconclusive, Gal4-VP16 FLuc -2%, MCF10A rerep 23µM*, SW480 rereplic 16µM* and RORgamma inh 6%.
For Cc1[nH]c(C)c(S(=O)(=O)Nc2cccc(Cl)c2C)c1C(=O)N1CCCC1 the results were ELG1 repair inh 13%, Gal4-VP16 FLuc 10%, MCF10A rerep -1%, SW480 rereplic -27% and RORgamma inh -1%.
Screening C[C@]12c3[nH]c4ccc(Cl)cc4c3CCN1C(=O)[C@@H](CC(=O)NCc1ccco1)C[C@@H]2C(=O)N1CCCCC1 returned ELG1 repair inh inconclusive, MCF10A rerep 4% and SW480 rereplic 13%.
`CNC(=O)c1ccsc1NC(=O)CS(=O)(=O)c1ccc(Cl)cc1` gave ELG1 repair inh 0%, Gal4-VP16 FLuc 7%, MCF10A rerep 0%, SW480 rereplic inconclusive and RORgamma inh 9%.
`COc1cc(/C=N/Nc2ccc(S(N)(=O)=O)cc2[N+](=O)[O-])cc(OC)c1O` gave ELG1 repair inh 9.2µM*, Gal4-VP16 FLuc -3%, MCF10A rerep -1%, SW480 rereplic -21% and RORgamma inh -2%.
Screening Cn1c(=S)c2[nH]c(SCC3CCCO3)nc2n(C)c1=O (stereo unspecified) returned MCF10A rerep 3% and SW480 rereplic inconclusive.
O=C(Nc1nc2ccccc2[nH]1)c1ccccc1O was read as ELG1 repair inh inconclusive, Gal4-VP16 FLuc 6.3µM*, MCF10A rerep inconclusive, SW480 rereplic inconclusive and RORgamma inh 13µM*.
